Screening results deposited in PubChem BioAssay by National Center for Advancing Translational Sciences (NCATS).
This is a sample that favours compounds with a hit; in the whole collection about 6.5% have one here.
VACV Venus inh – qHTS for Stage-Specific Inhibitors of Vaccinia Orthopoxvirus: Venus Reporter Primary qHTS. Vaccinia virus Venus reporter expression, fluorescence. Potency, µM (series often up to 36.5 µM), without a hit: at the highest dose activity change, negative = inhibition, hits mostly inhibitors. 330,000 compounds, 0.46% hits. AID 720580, 2013; calls by dose curve; tested in A549 cells; further: potency means the concentration at half of the fitted maximal effect; nearly all actives have a fitted effect of over 30% in size
VACV mCherry inh – qHTS for Stage-Specific Inhibitors of Vaccinia Orthopoxvirus: mCherry Reporter Primary qHTS; 310,000 compounds, 0.63% hits; Potency, µM (titrated, usually from 36.5 µM), for the others: at the highest dose activity change, negative = inhibition, most hits filed as inhibitors; Vaccinia virus mCherry reporter infection, fluorescence; calls by dose curve; tested in A549 cells; further: potency means the concentration at half of the fitted maximal effect; nearly all actives have a fitted effect of over 35% in size
LASV entry inh – qHTS for Inhibitors of binding or entry into cells for Lassa Virus; AID 540256, 2011; 300,000 compounds, 1.2% hits; Potency, µM (top dose mostly 37.9 µM), inactives show at the top dose activity change, negative = inhibition, usual class: inhibitors; Lassa virus pseudotype entry inhibition, cell reporter; calls by dose curve; tested in HEK293 cells; further: potency means the concentration at half of the fitted maximal effect; nearly all actives have a fitted effect of over 50% in size
HCMV antiviral – qHTS Assay for inhibitors of the human cytomegalovirus (HCMV); HFF cells, HCMV-luciferase reporter, 72 h; active compounds read low; activity change, negative = inhibition, % at 57.5 µM; 410,000 compounds, 4.5% hits; AID 1259415, 2018; in the data active means activity change below about -60%; inconclusive means no clear call, values can overlap the other calls; inactive means above about -39%
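Screen run at 2 compound doses on HFFs infected with reporter HCMV, MOI 1 PFU/cell. Luciferase activity from cell lysates at 72 h post infection gave inhibition relative to buffer-only and Salinomycin wells.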
MARV entry inh – qHTS for inhibitors of binding or entry into cells for Marburg Virus | Marburg virus pseudotyped entry inhibition, cell reporter | Potency, µM (doses to about 37.8 µM), without a hit: top-dose activity change, negative = inhibition, actives largely listed as inhibitors | 300,000 compounds, 1.8% hits; calls by dose curve; tested in HEK293 cells; further: potency means the concentration at half of the fitted maximal effect
FMDV antiviral – High Throughput Screening for Foot and Mouth Disease Virus Antivirals; 410,000 compounds, 1.2% hits; Potency, µM (series often up to 57.9 µM), inactives show top-dose activity change, negative = inhibition, actives largely listed as inhibitors; FMDV antiviral cell-based qHTS; calls by dose curve; tested in HEK293T cells; further: read-out not given here; potency means the concentration at half of the fitted maximal effect; nearly all actives have a fitted effect of over 45% in size
The depositor's hits bear a star; [ ] = remark or other dose. On the % scale 0 is the no-effect control and ±100 the full control effect.

Results for CCCCCCCCCCCCCCCC(=O)O[C@H](CC(=O)O)C[N+](C)(C)C ?
MARV entry inh: -27%; FMDV antiviral: -19%

How did O=C(Nc1cccc(F)c1)c1cc(S(=O)(=O)NCCC2=CCCCC2)ccc1F do in these assays?
VACV Venus inh: inconclusive; VACV mCherry inh: -18%; LASV entry inh: -13%; HCMV antiviral: -72*; MARV entry inh: inconclusive; FMDV antiviral: -2%

Results for CN1CC(C(=O)c2cccc(C(F)(F)F)c2)C(c2ccc(Cl)cc2)C1 (centres undefined) ?
VACV Venus inh: -7%; VACV mCherry inh: inactive; LASV entry inh: inconclusive; HCMV antiviral: -72*; MARV entry inh: inconclusive; FMDV antiviral: inconclusive

How did Cc1ccc(C)c(N2CCN(S(=O)(=O)c3cc(C(=O)Nc4ccc(Oc5ccccc5)cc4)ccc3F)CC2)c1 do in these assays?
VACV Venus inh: -32%; VACV mCherry inh: inconclusive; LASV entry inh: 12%[46.1 µM]; HCMV antiviral: -65*; FMDV antiviral: -25%

How did COc1ccc(Nc2nc(N3CCCC3)nc(N3CCCC3)n2)c(OC)c1 do in these assays?
LASV entry inh: -19%; HCMV antiviral: -92*; MARV entry inh: 2.1µM*; FMDV antiviral: -16%

What do the screens show for `O=c1cccccc1NCc1ccccc1`?
LASV entry inh: 26%; HCMV antiviral: -33; MARV entry inh: 10%; FMDV antiviral: 47%

Results for O=S1(=O)N[C@H](Cc2ccccc2)COc2cc(N3CC[C@H](O)C3)ccc21 ?
VACV Venus inh: 4%; VACV mCherry inh: 20%; HCMV antiviral: -4; FMDV antiviral: -4%

What do the screens show for `CCCn1c2ccccc2c2cnn(CC(=O)NCC3CCN(Cc4ccccc4C)CC3)c(=O)c21`?
VACV Venus inh: -20%; VACV mCherry inh: -27%; LASV entry inh: 2%[46.1 µM]; HCMV antiviral: -28; FMDV antiviral: -18%

How did Cc1cccc(Cc2ncc(C(F)(F)F)cc2Cl)c1 do in these assays?
HCMV antiviral: -7; FMDV antiviral: -11%

How did Cc1ccc2nc(-c3cc(-c4ccccc4)no3)cn2c1 do in these assays?
VACV Venus inh: -3%; VACV mCherry inh: inactive; LASV entry inh: 0.89µM*; HCMV antiviral: 5; MARV entry inh: inconclusive; FMDV antiviral: -48%

What do the screens show for `c1cnc2[nH]ccc2c1`?
VACV Venus inh: -14%; VACV mCherry inh: inactive

How did S=C(NN=C(c1ccccc1)c1ccccn1)N(Cc1ccccn1)Cc1ccccn1 do in these assays?
VACV Venus inh: inconclusive; VACV mCherry inh: 2.5µM*; LASV entry inh: inconclusive; HCMV antiviral: -97*; MARV entry inh: 0.63µM*; FMDV antiviral: -20%

Results for O=C(Nc1ccc(OC(F)(F)F)cc1)NC1CCC(Oc2ccc(C(=O)O)cc2)CC1 (centres undefined) ?
VACV Venus inh: -4%; VACV mCherry inh: -3%; HCMV antiviral: inconclusive; FMDV antiviral: -2%

How did O=C(/C=C/c1ccc(Cl)cc1Cl)Nc1ccc(CN2CCOCC2)cc1 do in these assays?
HCMV antiviral: -86*; FMDV antiviral: inconclusive

Results for Cc1ccnc(NC(=O)C2COc3ccccc3O2)c1 (centres undefined) ?
VACV Venus inh: -11%; VACV mCherry inh: inactive; LASV entry inh: inconclusive; HCMV antiviral: -75*; MARV entry inh: -3%; FMDV antiviral: 63%

Results for CCOC(=O)c1c(C)[nH]c(CCC(=O)Nc2ccccc2C(=O)OC)c1C ?
VACV Venus inh: -8%; VACV mCherry inh: -11%; LASV entry inh: -17%[46.1 µM]; HCMV antiviral: -73*; FMDV antiviral: -8%

What do the screens show for `C=CCNC(=O)N1C2=NC(C(=O)OC)=C(C(=O)OC)[C@@H]3N(C)c4ccccc4[C@]23C[C@H]1CO`?
LASV entry inh: inconclusive; MARV entry inh: -31%[14.2 µM]

How did Cc1ccc2c(c1)-c1ncc(C(=O)c3ccccc3O)cc1CO2 do in these assays?
VACV Venus inh: -4%; VACV mCherry inh: -9%; LASV entry inh: 6%[46.1 µM]; HCMV antiviral: -26; MARV entry inh: 4%[46.1 µM]; FMDV antiviral: 41%

What do the screens show for `CN1CCC(N(C)S(=O)(=O)c2ccc(C(C)(C)C)cc2)CC1`?
HCMV antiviral: -91*; FMDV antiviral: -16%

Results for CCN(/C(N)=N/c1nc(C)cc(C)n1)c1ccccc1 ?
VACV Venus inh: -21%; VACV mCherry inh: -7%; LASV entry inh: -3%[46.1 µM]; HCMV antiviral: 1; MARV entry inh: -4%[46.1 µM]; FMDV antiviral: -1%

Results for CCNC(=S)N1CCNC(=O)C1CC(=O)OC (centres undefined) ?
VACV Venus inh: -19%; VACV mCherry inh: -10%; LASV entry inh: 11%[46.1 µM]; HCMV antiviral: -72*; MARV entry inh: 6%[46.1 µM]; FMDV antiviral: inconclusive

Results for O=C(CCn1nc(-c2ccc(Cl)cc2)c2ccccc2c1=O)Nc1cccnc1 ?
VACV Venus inh: -18%; VACV mCherry inh: inconclusive; LASV entry inh: -2%[46.1 µM]; HCMV antiviral: -65*; MARV entry inh: inconclusive; FMDV antiviral: -15%

Results for COc1ccc(-n2c(C)cc(C(=O)CN3C(=O)c4ccccc4C3=O)c2C)cc1 ?
VACV Venus inh: -14%; VACV mCherry inh: -2%; LASV entry inh: 27%; HCMV antiviral: inconclusive; MARV entry inh: inconclusive; FMDV antiviral: 32%

How did Cn1nc(C(=O)Nc2cc(F)ccc2F)c2c1-c1ccccc1SC2 do in these assays?
VACV Venus inh: -10%; VACV mCherry inh: -16%; LASV entry inh: -3%[46.1 µM]; HCMV antiviral: 0; MARV entry inh: -9%[46.1 µM]; FMDV antiviral: 25%

How did COc1ccc(CN2CCN(Cc3ccc(Br)cc3)CC2)c(OC)c1OC do in these assays?
HCMV antiviral: -68*; FMDV antiviral: inconclusive

How did CCN(CC(=O)Nc1ccccc1OC)Cc1csc(CC(=O)Nc2ccc(C)cc2)n1 do in these assays?
VACV Venus inh: -10%; VACV mCherry inh: inactive; LASV entry inh: -9%[46.1 µM]; HCMV antiviral: -11; MARV entry inh: inconclusive; FMDV antiviral: -22%

How did COc1ccc(N2C(=O)[C@@H]3[C@@H](C2=O)[C@@H]2C=C[C@H]3C23CC3)c(OC)c1 do in these assays?
MARV entry inh: 14%[46.1 µM]

Results for COc1cc(OC)c(OC)cc1/C=C1\CCC/C(=C\c2cc(OC)c(OC)cc2OC)C1=O ?
VACV Venus inh: -9%; VACV mCherry inh: -28%; LASV entry inh: inconclusive; HCMV antiviral: -90*; MARV entry inh: inconclusive; FMDV antiviral: inconclusive
